WRN inhibitor = WRN helicase (human) inhibition; Q14191; actives 0.46% (n = 360,000); Potency, µM (top dose mostly 114 µM), without a hit: top-dose activity change, negative = inhibition, most hits filed as inhibitors; AID 651768; WRN helicase unwinding, fluorescent forked duplex, kinetic; also: potency is read from the fitted curve at half-maximal effect; nearly all actives have a fitted effect of over 55% in size
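Kinetic fluorescence helicase assay: unwinding of a quenched forked DNA duplex (100 nM final) with 2 mM ATP final raises red fluorescence (525/598 nm). Compounds sat 15 min at room temperature with 20 nM WRN beforehand.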
PLK1 PBD block = inhibitors of human PLK1 polo-box domain binding; P53350; Potency, µM, for the others: max response, negative = inhibition, usual class: inhibitors; AID 720504; actives 2.8% (n = 360,000); Plk1 PBD binding of FITC phosphopeptide, fluorescence polarization; also: potency is read from the fitted curve at half-maximal effect; series mostly up to about 57 µM; nearly all actives have a fitted effect of over 65% in size
Target sequence (P53350 whole entry, looked up, the tested form may be a part): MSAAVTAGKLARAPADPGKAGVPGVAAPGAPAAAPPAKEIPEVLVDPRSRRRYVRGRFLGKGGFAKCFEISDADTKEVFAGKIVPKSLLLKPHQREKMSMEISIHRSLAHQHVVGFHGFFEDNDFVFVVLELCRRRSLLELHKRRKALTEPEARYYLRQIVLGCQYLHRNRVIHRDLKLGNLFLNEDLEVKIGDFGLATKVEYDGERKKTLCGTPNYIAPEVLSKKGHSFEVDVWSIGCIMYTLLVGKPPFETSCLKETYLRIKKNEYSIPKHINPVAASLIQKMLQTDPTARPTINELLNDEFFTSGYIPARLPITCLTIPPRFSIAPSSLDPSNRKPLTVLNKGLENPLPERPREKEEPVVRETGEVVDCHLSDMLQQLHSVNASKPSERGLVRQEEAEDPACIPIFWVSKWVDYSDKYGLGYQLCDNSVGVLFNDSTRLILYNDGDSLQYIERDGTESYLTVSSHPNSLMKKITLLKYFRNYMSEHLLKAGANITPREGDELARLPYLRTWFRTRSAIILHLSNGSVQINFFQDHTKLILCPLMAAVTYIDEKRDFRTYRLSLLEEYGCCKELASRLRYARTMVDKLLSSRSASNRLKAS
PI5P4K alpha inh = inhibitors of human PI5P4K alpha; PI5P4Kalpha enzyme, ADP-Glo luminescence, 60 min; stronger effect = lower value; max response, %; P48426; actives 1.2% (n = 330,000); AID 652105; active = max response of -50% or lower; inconclusive = between -30% and -50%; inactive = -30% or higher; also: value at the top dose of about 77 µM
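PI5P4Kalpha ADP-Glo assay; 5 microM ATP final; 60 min RT reaction; HEPES pH 7.4/EGTA/CHAPS, 5% DMSO; controls lacking substrate or enzyme; luminescent end-point.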
USP1-UAF1 inh = blocks the human USP1/UAF1 deubiquitinase complex | actives 0.23% (n = 390,000) | recombinant USP1/UAF1, Ub-Rhodamine cleavage fluorescence | Potency, µM (doses to about 57.1 µM), for the others: at the highest dose activity change, negative = inhibition, usual class: inhibitors | AID 743255; also: potency is read from the fitted curve at half-maximal effect; nearly all actives have a fitted effect of over 60% in size
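High-throughput fluorogenic screen: 1nM USP1/UAF1 complex, Ub-Rho substrate 150nM final, 50mM HEPES pH 7.8 with 0.5mM EDTA, 0.1 mg/ml BSA, 1mM TCEP and 0.01% Tween-20.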
USP2a inh = USP2a (human) protease inhibition; O75604; USP2 core, Ub-CHOP2 coupled fluorogenic reporter, 485/531; Potency, µM (series often up to 38.3 µM), for the others: at the highest dose activity change, negative = inhibition, most hits filed as inhibitors; actives 0.01% (n = 330,000);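 also: potency is read from the fitted curve at half-maximal effect; plate controls were DMSO wells for no effect and full inhibition by NEM control for full effect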
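Deubiquitinase activity read as fluorescence (485/531 nm) after Ub-CHOP2 cleavage activates the enterokinase reporter on its substrate; USP2 core 10nM, Ub-CHOP2 and substrate 25nM each, 30min compound preincubation then 60min RT; data normalized to NEM, curves fitted.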
Starred values were filed as active, the others as inactive; ? = inconclusive; / = not tested or not shown; ! = a repeat was not active; [ ] = dose if it differs, or a comment. Only some compounds are listed: those with a hit (about 3.3% of all), similar ones and a draw of the others. Unless noted, calls follow the shape of the dose curve; as a rule, active = well fitted curve in the direction sought with a large enough effect; inconclusive = small, poorly fitted or top-dose-only effect, or another doubt; inactive = no such curve, though single readings can be large; an effect the other way counts as inactive or inconclusive. Unless noted, % is scaled to controls: 0 for no effect and ±100 for the full control effect.

SMILES	WRN inhibitor	PLK1 PBD block	PI5P4K alpha inh	USP1-UAF1 inh	USP2a inh
Cc1cc(C)nc(SCC(=O)c2ccc([N+](=O)[O-])cc2)n1	8.4%	21.2µM*	-1.1	-14.0%	0.9%
Cc1ccc(NC(=O)c2nc(S(=O)(=O)Cc3ccccc3)ncc2Cl)cc1	?	?	1.1	-15.8%	-1.2%
Cc1ccc(-c2nn(C)c(=O)c3ccccc23)cc1CNC(=O)CSc1nc2ccccc2o1	-7.8%	26.7µM*!	-24.7	-18.9%	0.8%
Cc1ccc(NN2C(=O)C=C(c3ccc(Cl)cc3)C2=O)cc1	?	4.74µM*	-10.9	-8.7%	-1.7%
O=C(c1noc2c1CCCCC2)N1CCN(c2cccc(C(F)(F)F)c2)CC1	/	/	/	-23.0%	/
Clc1ccc(Cn2nc(-c3ccccc3)nc2-c2ccccc2)cc1	-15.9%	23.8µM*	9.5	?	-5.9%
COc1ccc(OC)c(Nc2nc(=O)c3cccnc3s2)c1	0.3%	6.7µM*	-88.9*	-6.6%	1.2%
Cc1ccccc1Nc1nc(N)c(C(=O)c2ccccc2Cl)s1	/	/	/	-24.1%	/
CNC(=S)N(Cc1ccc2c(c1)OCO2)C1CC(=O)N(c2ccccc2)C1=O (stereo unspecified)	-2.9%	29.9µM*	-15.2	-19.0%	-2.1%
COc1ccc(C)cc1NC(=O)C(NC(=O)c1cc(OC)c(OC)c(OC)c1)C(C)C (stereo unspecified)	7.8%	29.9µM*	-3.1	-16.8%	4.2%
COC(=O)c1c(NC(=O)C2CCCCC2C(=O)O)sc2c1CCCCC2 (stereo unspecified)	-4.9%	23.8µM*	7.4	-8.1%	-1.1%
O=C1CCC(C(=O)OCC(=O)c2ccccc2)N1 (stereo unspecified)	11.6%	26.7µM*	1.4	-17.8%	3.4%
O=C(COc1ccccc1)NC(NC(=S)Nc1ccccc1C(=O)O)C(Cl)(Cl)Cl (stereo unspecified)	-32.6%	26.7µM*	-6.7	-6.8%	-3.5%
O=C1Nc2ccccc2SC(c2ccccc2)C1O (stereo unspecified)	?	?	-82.2*	-0.5%	?
CC1CN(C(=O)c2nn(C)cc2[N+](=O)[O-])CC(C)O1 (stereo unspecified)	9.6%	11.9µM*	-17.7	-18.9%	2.5%
COCc1cc(Sc2ccc(Cl)cc2)nc(C)n1	0.1%	0.4%	-2.8	-19.1%	-4.5%
CC(C)CN(CC(C)C)S(=O)(=O)N1CCC(C(=O)NCc2cccnc2)CC1	8.0%	26.7µM*	-4.1	-11.0%	2.0%
COC(=O)c1sccc1NC(=O)c1cccc(OC)c1	7.7%	18.9µM*	-11.9	-24.2%	2.0%
Cc1cc(C)n(Cc2ccc(C(=O)O)cc2)n1	-7.6%	-2.7%	/	-5.5%	2.6%
CCOC(=O)c1c(N)sc(C(=O)OCCOC)c1C	-19.3%	9.47µM*	?	-17.8%	3.9%
C#CCOCCOCCOCCNc1nc(N2CCN(C(=O)CCCCCCCCCCNC(=O)[C@H](CCCCN)n3cc(CCCC(=O)O)nn3)CC2)nc(N2CCN(C(=O)CCCCCCCCCCNC(=O)[C@H](CCCCN)n3cc(CCCC(=O)O)nn3)CC2)n1	0.6%	-20.9%	-55.6*	13.1%	-3.5%
O=C(Nc1cc(Cl)cc(Cl)c1)c1ccc(F)c(S(=O)(=O)N2CCCCCC2)c1	/	/	/	-18.4%	/
O=C(c1ccccc1)N1CCn2c1nc1ccccc12	1.3%	26.7µM*	-4.5	-0.4%	1.9%
Cc1ccc(NC(=O)CSc2nnc3[nH]c(=O)cc(-c4ccccc4)n23)cc1Cl	/	/	/	-15.3%	/
Cc1ccc2nc(CN3CCN(S(=O)(=O)c4ccc(F)cc4)CC3)oc2c1	/	/	/	-18.1%	/
SMILES	WRN inhibitor	PLK1 PBD block	PI5P4K alpha inh	USP1-UAF1 inh	USP2a inh
Cc1cccc(C(=O)NCC(=O)OCc2cc(=O)n3nc(C)sc3n2)c1	/	/	/	0.8%	/
CCN(CC)c1ccc2cc(-c3nc4ccccc4[nH]3)c(=O)oc2c1	-19.2%	26.7µM*	-9.1	-19.7%	?
Cc1c(Cl)cccc1NC(=O)CSc1nc2ncccc2o1	/	/	/	-10.4%	/
O=C1c2oc3ccccc3c(=O)c2C(c2ccc(O)cc2)N1Cc1ccc2c(c1)OCO2 (stereo unspecified)	/	/	/	-11.3%	/
CCCN(CCC)C(=O)c1c[nH]c2ccc(S(=O)(=O)N(C)c3ccc(Cl)cc3)cc2c1=O	/	/	/	-11.7%	/
CCOc1ccccc1CNC(=O)Cn1c(-c2ccccc2)cc(C(C)=O)c1C	/	/	/	-23.8%	/
O=C(CCc1nc2ccccc2[nH]1)N1CCN(C(=O)c2ccco2)CC1	1.0%	-1.7%	0.9	-14.7%	-1.4%
C=CCNc1nc(C(=O)OCC(=O)c2ccc(F)cc2)cs1	-3.6%	-4.6%	?	-8.2%	-1.0%
CCCn1ccc2c(OCC(=O)Nc3ccc(OC)c(OC)c3)cccc2c1=O	/	/	/	-12.2%	/
CCn1cc(C(=O)NC(=S)Nc2ccccc2Br)cn1	0.5%	-5.5%	-60.3*	-20.6%	-0.1%
CC(CNCC1CCCO1)COc1ccccc1 (stereo unspecified)	1.1%	29.9µM*	-17.2	6.9%	-6.9%
CCCn1cc(S(=O)(=O)CC(=O)N2CCc3ccccc32)c2ccccc21	2.9%	29.9µM*	-24.9	-0.7%	0.4%
Cc1ccc(C(=O)O)cc1-c1ccc(/C=C2/NC(=O)N(c3ccccc3)C2=O)o1	39.8µM*	?	?	-25.4%	7.2%
COc1cccc(C(=O)N2CCCCC2CCN2CCCCC2)c1 (stereo unspecified)	/	/	/	-19.5%	/
FC(F)Oc1ccc(-c2csc(NNC3=NCCCCC3)n2)cc1	-0.1%[57.1 µM]	3.77µM*	?	-2.2%	0.0%
COc1ccccc1NS(=O)(=O)c1cccc(NC(=O)NCCCl)c1	0.7%	26.7µM*	?	-10.2%	3.6%
Nc1ncc(S(=O)(=O)NCc2cccc(Cl)c2)cn1	/	/	/	-1.8%	/
Cc1cc(Cl)ccc1NC(=S)N(CCCN1CCOCC1)Cc1cccs1	-33.6%[57.1 µM]	10.6µM*	-6.2	-7.2%	1.7%
COc1ccc(C)cc1Nc1cc(C)nc(C)n1	/	/	/	-11.4%	/
CC1(C)Cc2c(c(N3CCOCC3)nc3sc(C(=O)Nc4ccccc4)c(N)c23)CO1	-1.5%	-3.1%	-5.1	-18.6%	-1.5%
COc1ccc(-c2cc(NC=O)c3ncc(-c4cc(OC)c(OC)c(OC)c4)n3c2)cc1	79.4µM*	-9.4%	?	/	/
Cc1cccc(NC(=O)c2c(NC(=O)c3ccccc3)sc3c2CCCC3)c1	/	/	/	-16.1%	/
Cc1cc2nc(-c3cccnc3SCC(=O)NCc3ccco3)[nH]c2cc1C	-16.9%	-12.5%	/	-20.8%	1.9%
O=C(CSc1nnc(NC(=O)C2CC(=O)N(c3ccccc3)C2)s1)NCc1ccco1 (stereo unspecified)	-21.5%	-26.9%	?	-15.2%	1.2%

Assay outcomes from PubChem BioAssay.
